This is an account of results in paper PMC7862700, “An all-to-all approach to the identification of sequence-specific readers for epigenetic DNA modifications on cytosine”.

Common to all, as to test: DAPPL (digital affinity profiling via proximity ligation, sequencing); 10 mM Tris-HCl pH 7.5, 50 mM NaCl, 1 mM DTT, 4% glycerol, room temperature, 30 min; GST-TFs on glutathione beads, 16-mer random dsDNA library, 0.1% formaldehyde crosslink after washing; high values mean tight binding
One experiment concerns the target T1, FLI1 (Homo sapiens, UniProt Q01543 1-452).
T1 sequence: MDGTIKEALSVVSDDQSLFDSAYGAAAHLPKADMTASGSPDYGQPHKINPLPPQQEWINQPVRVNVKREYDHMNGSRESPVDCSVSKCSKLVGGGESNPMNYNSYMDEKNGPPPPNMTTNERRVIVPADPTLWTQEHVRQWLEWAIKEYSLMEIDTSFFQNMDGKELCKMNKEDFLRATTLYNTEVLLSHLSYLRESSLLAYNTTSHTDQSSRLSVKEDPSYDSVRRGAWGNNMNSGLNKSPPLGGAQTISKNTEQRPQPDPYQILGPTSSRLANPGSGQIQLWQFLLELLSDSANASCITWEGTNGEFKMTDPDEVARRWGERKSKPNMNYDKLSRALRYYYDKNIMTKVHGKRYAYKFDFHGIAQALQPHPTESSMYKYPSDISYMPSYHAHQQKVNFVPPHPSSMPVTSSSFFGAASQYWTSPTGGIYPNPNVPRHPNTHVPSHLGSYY
The note with it: protein: recombinant; tags: N-terminal GST; dsDNA, one strand shown. In outline:
(§1)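 Pools were built from human transcription factors expressed in yeast as GST fusions, captured on glutathione beads and DNA-barcoded, along with a tag-only sample. Incubation with 200 nmole of a 16-mer random double-stranded DNA library lasted 30 min at room temperature in Tris/NaCl/DTT/glycerol buffer, and was followed by washing, 0.1% formaldehyde crosslinking, proximity ligation, PCR amplification and Illumina NextSeq500 sequencing. Binding signal is the quotient of each hexamer's read frequency for a factor and its frequency for the tag-only sample.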

Another experiment deals with T2, ELK1 (Homo sapiens, UniProt P19419 1-428).
T2 sequence: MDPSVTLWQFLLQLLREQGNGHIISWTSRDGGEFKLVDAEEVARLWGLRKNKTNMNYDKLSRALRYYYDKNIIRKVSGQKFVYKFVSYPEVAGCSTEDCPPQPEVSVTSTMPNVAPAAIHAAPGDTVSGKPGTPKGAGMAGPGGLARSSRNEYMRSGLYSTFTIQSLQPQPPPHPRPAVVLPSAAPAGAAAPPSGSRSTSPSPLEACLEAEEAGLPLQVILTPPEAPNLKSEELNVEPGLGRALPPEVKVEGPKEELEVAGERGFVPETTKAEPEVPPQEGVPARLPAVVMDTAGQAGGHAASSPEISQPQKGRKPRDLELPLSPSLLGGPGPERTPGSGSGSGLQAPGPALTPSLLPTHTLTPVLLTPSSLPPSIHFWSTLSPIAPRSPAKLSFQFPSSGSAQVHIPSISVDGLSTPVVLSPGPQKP
The settings on record: protein: recombinant; tags: N-terminal GST; dsDNA, one strand shown. In a few lines: as §1

For a further experiment, the target named is T3, GABPA (Homo sapiens, UniProt Q06546 1-454).
T3 sequence: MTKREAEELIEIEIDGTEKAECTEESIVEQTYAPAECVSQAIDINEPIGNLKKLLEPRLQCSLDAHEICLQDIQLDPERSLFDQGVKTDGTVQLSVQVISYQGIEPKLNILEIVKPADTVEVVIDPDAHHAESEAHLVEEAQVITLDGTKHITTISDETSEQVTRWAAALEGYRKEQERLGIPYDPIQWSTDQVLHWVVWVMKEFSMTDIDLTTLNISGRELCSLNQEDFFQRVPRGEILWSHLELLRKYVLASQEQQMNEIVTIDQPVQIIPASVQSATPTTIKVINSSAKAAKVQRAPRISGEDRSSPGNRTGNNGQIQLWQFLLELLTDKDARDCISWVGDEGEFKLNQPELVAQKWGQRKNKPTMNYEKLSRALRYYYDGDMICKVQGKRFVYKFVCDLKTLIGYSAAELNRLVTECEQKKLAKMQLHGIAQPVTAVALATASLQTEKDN
The note with it: protein: recombinant; tags: N-terminal GST; dsDNA, one strand shown. In outline: as §1

Another experiment addresses T4, ERG (Homo sapiens, UniProt P11308 1-479).
T4 sequence: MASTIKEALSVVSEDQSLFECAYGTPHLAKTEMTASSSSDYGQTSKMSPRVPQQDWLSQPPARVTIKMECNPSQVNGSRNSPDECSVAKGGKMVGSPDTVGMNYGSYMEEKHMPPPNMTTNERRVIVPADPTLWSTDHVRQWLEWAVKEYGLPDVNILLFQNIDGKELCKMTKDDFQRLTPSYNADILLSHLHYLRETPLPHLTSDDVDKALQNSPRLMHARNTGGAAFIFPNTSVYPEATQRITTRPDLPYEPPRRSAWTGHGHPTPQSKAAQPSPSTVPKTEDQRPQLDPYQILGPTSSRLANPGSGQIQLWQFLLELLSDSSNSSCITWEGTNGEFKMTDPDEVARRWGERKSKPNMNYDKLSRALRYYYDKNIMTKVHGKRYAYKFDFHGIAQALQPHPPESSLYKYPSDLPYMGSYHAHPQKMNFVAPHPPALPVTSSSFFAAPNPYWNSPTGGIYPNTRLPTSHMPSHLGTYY
The note with it: protein: recombinant; tags: N-terminal GST; dsDNA, one strand shown. In a few lines: as §1

The next experiment deals with ELF1 (Homo sapiens, UniProt P32519 1-619). The settings on record: protein: recombinant; tags: N-terminal GST; dsDNA, one strand shown. In outline:
as §1

The target in a further experiment is T5, EHF (Homo sapiens, UniProt Q9NZC4 1-300).
T5 sequence: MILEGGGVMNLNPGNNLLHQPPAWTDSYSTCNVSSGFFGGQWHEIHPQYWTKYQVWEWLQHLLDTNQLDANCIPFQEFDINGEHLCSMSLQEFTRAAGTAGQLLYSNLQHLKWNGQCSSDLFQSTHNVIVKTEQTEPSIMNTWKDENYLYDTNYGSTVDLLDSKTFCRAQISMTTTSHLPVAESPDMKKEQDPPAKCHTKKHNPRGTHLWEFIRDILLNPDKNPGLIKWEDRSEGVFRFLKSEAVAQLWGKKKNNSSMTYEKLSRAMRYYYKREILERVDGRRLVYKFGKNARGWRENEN
The settings on record: protein: recombinant; tags: N-terminal GST; dsDNA, one strand shown. In a few lines:
as §1

The next experiment concerns the target SPI1 (Homo sapiens, UniProt P17947 1-270). The settings on record: protein: recombinant; tags: N-terminal GST; dsDNA, one strand shown. In a few lines:
as §1

The next experiment has as its target SPIB (Homo sapiens, UniProt Q01892 1-262). The settings on record: protein: recombinant; tags: N-terminal GST; dsDNA, one strand shown. In a few lines:
as §1

For another experiment, the target named is T6, ELK3 (Homo sapiens, UniProt P41970 1-407).
T6 sequence: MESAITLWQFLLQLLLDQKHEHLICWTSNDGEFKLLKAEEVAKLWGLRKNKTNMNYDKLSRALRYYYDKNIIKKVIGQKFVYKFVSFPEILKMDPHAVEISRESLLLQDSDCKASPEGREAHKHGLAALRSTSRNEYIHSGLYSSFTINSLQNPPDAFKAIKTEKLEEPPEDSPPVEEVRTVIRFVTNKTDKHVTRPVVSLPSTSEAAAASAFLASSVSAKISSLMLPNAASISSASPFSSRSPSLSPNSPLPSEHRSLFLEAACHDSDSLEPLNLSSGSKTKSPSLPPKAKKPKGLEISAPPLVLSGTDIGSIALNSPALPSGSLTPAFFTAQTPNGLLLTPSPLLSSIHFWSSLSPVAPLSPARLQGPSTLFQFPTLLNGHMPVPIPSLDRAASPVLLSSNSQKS
The note with it: protein: recombinant; tags: N-terminal GST; dsDNA, one strand shown. In outline:
as §1

For another experiment, the target named is T7, FEV (Homo sapiens, UniProt Q99581 1-238).
T7 sequence: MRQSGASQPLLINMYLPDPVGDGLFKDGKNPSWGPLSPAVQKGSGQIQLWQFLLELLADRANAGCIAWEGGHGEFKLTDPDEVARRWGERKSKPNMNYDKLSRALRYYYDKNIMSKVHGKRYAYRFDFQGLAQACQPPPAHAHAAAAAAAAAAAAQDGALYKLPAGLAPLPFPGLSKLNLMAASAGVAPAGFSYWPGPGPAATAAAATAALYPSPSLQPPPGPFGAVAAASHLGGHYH
The note with it: protein: recombinant; tags: N-terminal GST; dsDNA, one strand shown. In outline: as §1

The target of the next experiment is ETV5 (Homo sapiens, UniProt P41161 1-510). The settings on record: protein: recombinant; tags: N-terminal GST; dsDNA, one strand shown. In outline:
as §1

The next experiment concerns the target HSF1 (Homo sapiens, UniProt Q00613 1-529). The settings on record: protein: recombinant; tags: N-terminal GST; chain copies: 3; dsDNA, one strand shown. In outline:
as §1

Another experiment deals with T8, SPIC (Homo sapiens, UniProt Q8N5J4 1-248).
T8 sequence: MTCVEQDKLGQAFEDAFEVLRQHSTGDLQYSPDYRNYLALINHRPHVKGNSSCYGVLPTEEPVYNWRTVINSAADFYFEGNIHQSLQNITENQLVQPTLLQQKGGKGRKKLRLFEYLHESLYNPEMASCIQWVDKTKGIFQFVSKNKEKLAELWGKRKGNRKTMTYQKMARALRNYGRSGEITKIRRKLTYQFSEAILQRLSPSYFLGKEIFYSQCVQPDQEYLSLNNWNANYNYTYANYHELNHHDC
The note with it: protein: recombinant; tags: N-terminal GST; dsDNA, one strand shown. In outline:
as §1

The target of a further experiment is ELF4 (Homo sapiens, UniProt Q99607 1-663). The note with it: protein: recombinant; tags: N-terminal GST; dsDNA, one strand shown. In outline:
as §1

The next experiment has as its target T9, ELK4 (Homo sapiens, UniProt P28324-2 1-405).
T9 sequence: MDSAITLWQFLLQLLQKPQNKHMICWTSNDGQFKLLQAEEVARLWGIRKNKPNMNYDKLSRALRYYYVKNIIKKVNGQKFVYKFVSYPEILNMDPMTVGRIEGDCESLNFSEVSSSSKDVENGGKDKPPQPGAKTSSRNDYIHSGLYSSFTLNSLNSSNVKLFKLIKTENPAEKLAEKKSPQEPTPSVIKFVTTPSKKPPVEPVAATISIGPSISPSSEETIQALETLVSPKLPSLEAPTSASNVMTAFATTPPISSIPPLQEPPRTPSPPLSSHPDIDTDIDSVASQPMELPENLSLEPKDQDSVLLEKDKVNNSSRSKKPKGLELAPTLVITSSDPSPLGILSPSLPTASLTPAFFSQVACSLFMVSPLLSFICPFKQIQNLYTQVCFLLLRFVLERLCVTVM
The note with it: protein: recombinant; tags: N-terminal GST; dsDNA, one strand shown. In outline:
as §1

A further experiment has as its target T10, ETV2 (Homo sapiens, UniProt O00321 1-342).
T10 sequence: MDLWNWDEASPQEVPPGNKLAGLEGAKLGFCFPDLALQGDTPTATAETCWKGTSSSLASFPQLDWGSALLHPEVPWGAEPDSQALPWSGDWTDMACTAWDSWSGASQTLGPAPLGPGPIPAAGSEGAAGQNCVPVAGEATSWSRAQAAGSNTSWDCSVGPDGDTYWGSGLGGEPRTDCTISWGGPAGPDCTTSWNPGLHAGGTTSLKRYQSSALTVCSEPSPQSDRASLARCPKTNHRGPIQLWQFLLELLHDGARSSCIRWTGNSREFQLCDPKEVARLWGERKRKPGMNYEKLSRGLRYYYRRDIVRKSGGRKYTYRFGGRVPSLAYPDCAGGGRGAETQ
The settings on record: protein: recombinant; tags: N-terminal GST; dsDNA, one strand shown. In outline:
as §1

A further experiment has as its target T11, ELF3 (Homo sapiens, UniProt P78545 1-371).
T11 sequence: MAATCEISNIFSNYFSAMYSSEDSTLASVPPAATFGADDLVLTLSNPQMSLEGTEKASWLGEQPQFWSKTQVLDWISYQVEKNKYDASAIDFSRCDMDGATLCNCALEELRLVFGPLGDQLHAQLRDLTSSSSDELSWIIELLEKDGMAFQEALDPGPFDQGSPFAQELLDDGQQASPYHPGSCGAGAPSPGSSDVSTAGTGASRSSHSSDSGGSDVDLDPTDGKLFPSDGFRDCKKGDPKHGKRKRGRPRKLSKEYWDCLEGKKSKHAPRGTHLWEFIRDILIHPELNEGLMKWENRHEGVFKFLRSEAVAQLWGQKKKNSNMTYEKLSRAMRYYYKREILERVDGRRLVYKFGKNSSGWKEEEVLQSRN
The note with it: protein: recombinant; tags: N-terminal GST; dsDNA, one strand shown. In outline: as §1

A further experiment has as its target CRX (Homo sapiens, UniProt O43186 1-299). The settings on record: protein: recombinant; tags: N-terminal GST; dsDNA, one strand shown. In a few lines:
as §1

The next experiment concerns the target ETV1 (Homo sapiens, UniProt P50549 1-477). The settings on record: protein: recombinant; tags: N-terminal GST; dsDNA, one strand shown. In a few lines: as §1

CRX, sequence (O43186 whole entry): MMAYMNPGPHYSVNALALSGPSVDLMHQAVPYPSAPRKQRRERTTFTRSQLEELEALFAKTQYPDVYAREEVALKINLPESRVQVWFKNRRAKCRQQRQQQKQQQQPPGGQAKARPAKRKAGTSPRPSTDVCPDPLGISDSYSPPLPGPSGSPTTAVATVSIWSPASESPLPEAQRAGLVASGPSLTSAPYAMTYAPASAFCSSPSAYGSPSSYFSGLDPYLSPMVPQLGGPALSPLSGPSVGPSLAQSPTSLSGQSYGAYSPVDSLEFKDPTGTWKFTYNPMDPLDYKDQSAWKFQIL
ELF1, sequence (P32519 whole entry): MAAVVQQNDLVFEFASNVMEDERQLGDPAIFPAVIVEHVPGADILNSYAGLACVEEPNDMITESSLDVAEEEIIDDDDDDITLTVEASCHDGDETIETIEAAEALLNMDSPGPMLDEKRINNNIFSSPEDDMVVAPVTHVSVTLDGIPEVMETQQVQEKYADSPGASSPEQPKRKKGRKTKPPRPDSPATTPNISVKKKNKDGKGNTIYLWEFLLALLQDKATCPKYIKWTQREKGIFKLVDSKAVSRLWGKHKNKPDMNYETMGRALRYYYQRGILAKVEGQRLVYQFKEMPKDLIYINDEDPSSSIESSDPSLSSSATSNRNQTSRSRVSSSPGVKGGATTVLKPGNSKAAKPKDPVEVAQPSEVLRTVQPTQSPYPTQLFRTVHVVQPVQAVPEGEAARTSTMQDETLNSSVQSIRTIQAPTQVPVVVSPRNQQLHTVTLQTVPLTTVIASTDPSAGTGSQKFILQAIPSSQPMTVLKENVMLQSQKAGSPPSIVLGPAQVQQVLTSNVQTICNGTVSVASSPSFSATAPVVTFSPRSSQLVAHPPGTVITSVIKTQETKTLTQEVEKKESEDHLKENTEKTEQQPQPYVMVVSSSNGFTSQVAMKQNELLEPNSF
HSF1, sequence (Q00613 whole entry): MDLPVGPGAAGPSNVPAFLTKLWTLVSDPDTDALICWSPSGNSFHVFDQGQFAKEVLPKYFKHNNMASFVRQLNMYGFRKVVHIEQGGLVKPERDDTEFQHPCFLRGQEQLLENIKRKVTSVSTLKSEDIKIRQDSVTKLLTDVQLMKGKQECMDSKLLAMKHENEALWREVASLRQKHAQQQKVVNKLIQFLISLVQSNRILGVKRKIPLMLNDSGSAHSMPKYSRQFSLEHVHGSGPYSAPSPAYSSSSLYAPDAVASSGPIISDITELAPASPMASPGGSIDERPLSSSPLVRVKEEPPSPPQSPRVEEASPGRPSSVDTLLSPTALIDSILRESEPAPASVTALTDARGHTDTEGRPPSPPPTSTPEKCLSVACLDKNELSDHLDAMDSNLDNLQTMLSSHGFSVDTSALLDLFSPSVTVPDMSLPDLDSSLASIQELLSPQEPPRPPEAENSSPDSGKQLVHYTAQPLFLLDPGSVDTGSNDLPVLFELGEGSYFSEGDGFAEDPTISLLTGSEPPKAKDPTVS
ETV1, sequence (P50549 whole entry): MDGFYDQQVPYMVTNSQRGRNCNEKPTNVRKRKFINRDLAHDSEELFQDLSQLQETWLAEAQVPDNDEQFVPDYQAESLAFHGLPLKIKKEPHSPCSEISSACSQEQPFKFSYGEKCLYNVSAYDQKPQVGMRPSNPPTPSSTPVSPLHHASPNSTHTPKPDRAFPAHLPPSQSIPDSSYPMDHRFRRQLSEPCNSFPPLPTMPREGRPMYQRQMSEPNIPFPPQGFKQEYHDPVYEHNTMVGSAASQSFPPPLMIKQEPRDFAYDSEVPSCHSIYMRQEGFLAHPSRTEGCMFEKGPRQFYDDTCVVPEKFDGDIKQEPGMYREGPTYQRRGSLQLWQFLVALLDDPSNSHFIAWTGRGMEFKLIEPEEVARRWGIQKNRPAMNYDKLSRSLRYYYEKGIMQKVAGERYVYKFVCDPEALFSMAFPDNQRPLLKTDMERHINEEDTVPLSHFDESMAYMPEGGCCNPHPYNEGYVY
ELF4, sequence (Q99607 whole entry): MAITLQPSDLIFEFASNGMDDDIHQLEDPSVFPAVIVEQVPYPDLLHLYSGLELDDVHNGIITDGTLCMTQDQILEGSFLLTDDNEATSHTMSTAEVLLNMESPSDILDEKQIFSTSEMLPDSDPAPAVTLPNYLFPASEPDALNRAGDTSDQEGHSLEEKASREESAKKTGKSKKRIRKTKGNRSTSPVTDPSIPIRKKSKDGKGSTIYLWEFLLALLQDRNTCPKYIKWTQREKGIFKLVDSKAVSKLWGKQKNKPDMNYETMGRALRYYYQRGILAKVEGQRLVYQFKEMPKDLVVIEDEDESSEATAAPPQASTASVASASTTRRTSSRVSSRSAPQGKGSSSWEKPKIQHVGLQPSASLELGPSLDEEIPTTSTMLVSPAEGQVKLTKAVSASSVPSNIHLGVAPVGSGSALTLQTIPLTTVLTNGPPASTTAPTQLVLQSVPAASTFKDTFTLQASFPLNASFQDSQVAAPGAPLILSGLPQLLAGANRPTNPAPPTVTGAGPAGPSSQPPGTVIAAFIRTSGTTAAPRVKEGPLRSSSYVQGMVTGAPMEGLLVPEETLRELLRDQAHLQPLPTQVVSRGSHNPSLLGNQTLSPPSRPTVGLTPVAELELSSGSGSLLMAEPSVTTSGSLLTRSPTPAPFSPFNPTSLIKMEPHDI
SPIB, sequence (Q01892 whole entry): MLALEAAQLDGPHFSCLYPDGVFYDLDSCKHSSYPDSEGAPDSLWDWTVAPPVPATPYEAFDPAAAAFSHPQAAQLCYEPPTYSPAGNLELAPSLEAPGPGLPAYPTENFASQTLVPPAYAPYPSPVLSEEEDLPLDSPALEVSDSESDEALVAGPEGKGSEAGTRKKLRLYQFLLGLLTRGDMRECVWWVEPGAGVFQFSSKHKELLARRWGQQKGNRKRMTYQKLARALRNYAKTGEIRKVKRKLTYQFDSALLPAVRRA
ETV5, sequence (P41161 whole entry): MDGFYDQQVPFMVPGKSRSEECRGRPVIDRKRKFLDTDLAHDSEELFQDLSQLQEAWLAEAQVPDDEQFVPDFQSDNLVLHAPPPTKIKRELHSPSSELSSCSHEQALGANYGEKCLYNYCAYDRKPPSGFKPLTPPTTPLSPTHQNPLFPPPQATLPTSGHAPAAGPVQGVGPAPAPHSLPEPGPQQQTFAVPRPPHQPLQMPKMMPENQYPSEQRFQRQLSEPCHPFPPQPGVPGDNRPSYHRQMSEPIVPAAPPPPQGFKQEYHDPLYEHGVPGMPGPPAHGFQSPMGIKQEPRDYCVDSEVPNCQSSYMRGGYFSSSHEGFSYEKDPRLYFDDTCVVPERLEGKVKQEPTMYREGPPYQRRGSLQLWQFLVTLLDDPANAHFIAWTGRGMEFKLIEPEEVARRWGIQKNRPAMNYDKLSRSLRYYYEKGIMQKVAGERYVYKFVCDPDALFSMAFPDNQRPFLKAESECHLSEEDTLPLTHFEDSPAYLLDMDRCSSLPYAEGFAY

Regarding TACGTT, the binding signal with FLI1 was 1.29 fold enrichment (6-mer frequency, TF over GST control); with ELK1 it was 1.26 fold enrichment (6-mer frequency, TF over GST control); with GABPA, 1.4 fold enrichment (6-mer frequency, TF over GST control); with ERG, 1.31 fold enrichment (6-mer frequency, TF over GST control); in the experiment with ELF1, 1.29 fold enrichment (6-mer frequency, TF over GST control); with EHF, 1.24 fold enrichment (6-mer frequency, TF over GST control). Also, the binding signal is 1.25 fold enrichment (6-mer frequency, TF over GST control) with SPI1; 1.33 fold enrichment (6-mer frequency, TF over GST control) with SPIB; 1.35 fold enrichment (6-mer frequency, TF over GST control) with ELK3; 1.35 fold enrichment (6-mer frequency, TF over GST control) with FEV; 1.33 fold enrichment (6-mer frequency, TF over GST control) with ETV5; 1.24 fold enrichment (6-mer frequency, TF over GST control) with HSF1. The binding signal was 1.47 fold enrichment (6-mer frequency, TF over GST control) with SPIC; 1.23 fold enrichment (6-mer frequency, TF over GST control) with ELF4; 1.29 fold enrichment (6-mer frequency, TF over GST control) in the experiment with ELK4; 1.27 fold enrichment (6-mer frequency, TF over GST control) with ETV2; 1.12 fold enrichment (6-mer frequency, TF over GST control) with ELF3; 1.34 fold enrichment (6-mer frequency, TF over GST control) with CRX. In addition, the binding signal with ETV1 is 1.29 fold enrichment (6-mer frequency, TF over GST control).
